The structures appear in SMILES notation. Several values for one entry are separate records, joined by “and”; a condition that tells them apart may be missing. Equal values may be shown once. Unmarked numbers belong to inactive results. Calls follow the shape of the dose curve; as a rule, active = well fitted activation curve with a large enough effect; inconclusive = small, poorly fitted or top-dose-only effect; inactive = flat fitted curve, though single readings scatter.

Sequence of Peroxisome proliferator-activated receptor alpha (Homo sapiens) (Q07869 whole entry, looked up): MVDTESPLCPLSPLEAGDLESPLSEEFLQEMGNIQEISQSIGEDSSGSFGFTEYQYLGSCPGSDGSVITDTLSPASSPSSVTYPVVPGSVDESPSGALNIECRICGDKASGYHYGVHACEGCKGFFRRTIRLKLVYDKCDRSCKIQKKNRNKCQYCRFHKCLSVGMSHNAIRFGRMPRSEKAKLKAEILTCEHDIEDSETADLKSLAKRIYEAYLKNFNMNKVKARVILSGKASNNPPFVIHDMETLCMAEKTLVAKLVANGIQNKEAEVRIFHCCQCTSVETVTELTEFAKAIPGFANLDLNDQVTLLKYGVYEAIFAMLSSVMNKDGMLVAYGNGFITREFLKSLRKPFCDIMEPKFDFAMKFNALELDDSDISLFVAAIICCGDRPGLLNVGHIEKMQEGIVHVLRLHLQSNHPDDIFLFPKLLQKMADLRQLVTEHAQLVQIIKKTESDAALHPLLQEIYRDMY

The assay deals with Peroxisome proliferator-activated receptor alpha (Homo sapiens) (UniProt Q07869). Kind of assay: qHTS assay for small molecule agonists of the peroxisome proliferator-activated receptor alpha (PPARalpha) signaling pathway (AID 651778). Also: % of control where 0% means no effect. Particulars: PathHunter PPARalpha complementation, chemiluminescence, 6 h; stronger effect = higher value. The text has this:
National Center for Advancing Translational Sciences [NCATS]
NIH Chemical Genomics Center [NCGC]
U.S. Environmental Protection Agency [EPA]
National Institutes of Environmental Health Sciences [NIEHS]
National Toxicology Program [NTP]
The Peroxisome proliferator-activated receptors (PPARs) are lipid-activated transcription factors of the nuclear receptor superfamily with three distinct subtypes (alpha, garmma and beta/delta). All these subtypes heterodimerize with retinoid X receptor and have different physiological functions. PPARalpha is highly expressed in tissues with high rates of mitochondrial fatty acid oxidation, such as liver, heart, muscle, kidney and cells of the arterial wall. PPARalpha is a major regulator of lipid metabolism and energy homeostasis.
A cell based assay was used to identify activators of PPARalpha. The assay detects binding of a ligand to PPARalpha leading to its activation, translocation and complementation thus forming a functional enzyme capable of hydrolyzing the substrate molecule and generating chemiluminescent signal.
2,000 cells in 6 uL/well were dispensed into white wall/solid bottom 1536-well plates using a Multidrop Combi (Thermo Scientific) dispenser. After incubation 37 C and 5% CO2 overnight, 23 nL compound or DMSO only were transferred by a pin tool. The plates were incubated for 6 hr at 37 C and 5% CO2. 3 ul PathHunter detection reagent (Discoverx) was then added to each well and following 60 min incubation at room temperature, chemiluminescence was quantified on a ViewLux CCD-based plate reader.
Regarding `O=C(O)CCCCCCCC(=O)O`, the max response is -1.61%. In the case of `CC(=O)Nc1nnc(S(N)(=O)=O)s1` it was -2.77%; in that of `CN=C(NC#N)NCCSCc1nc[nH]c1C`, 0.401%. For `NC(=Nc1ccccc1)Nc1ccccc1`, the max response is -2.99% and 6.68%. The same measure for `Nc1ncn([C@@H]2O[C@H](CO)[C@@H](O)[C@H]2O)c(=O)n1`: -2.48% and -2.55%. In the case of `CCCCNC(=O)NS(=O)(=O)c1ccc(C)cc1` it was -9.3% and -3.45%; in that of `O=c1[nH]c(=O)n([C@H]2C[C@H](O)[C@@H](CO)O2)cc1Br`, -2.48%.

For `COc1cc(Cc2cnc(N)nc2N)cc(OC)c1OC`, the max response is -3.22%.

As to `Cc1ccc(S(=O)(=O)NC(=O)NN2CCCCCC2)cc1`, the max response is -0.39%. The same measure for `CCCCOCCOCCOCc1cc2c(cc1CCC)OCO2`: -0.481% and -4.29%. Turning to `NC(=O)N1c2ccccc2C=Cc2ccccc21`, the max response was -1.1% and -0.275%. As for `CC(C)(Oc1ccc(CCNC(=O)c2ccc(Cl)cc2)cc1)C(=O)O`, the max response is 9.62%.

For the compound `C[C@]12CCC(=O)C=C1CC[C@@H]1[C@@H]2C(=O)C[C@@]2(C)[C@H]1CC[C@]2(O)C(=O)CO`, the max response was -0.227%. Consider `COc1ccc(CN(CCN(C)C)c2ccccn2)cc1`, for which the max response was -5.33%. The same measure for `CC(=O)[C@@]1(O)CC[C@H]2[C@@H]3CCC4=CC(=O)CC[C@]4(C)[C@H]3CC[C@@]21C`: -2.31%. With `Nc1nc(N)c2nc(-c3ccccc3)c(N)nc2n1`, the max response was -0.436% and -0.649%. The same measure for `COC(=O)[C@H]1[C@H]2C[C@@H]3c4[nH]c5cc(OC)ccc5c4CCN3C[C@H]2C[C@@H](OC(=O)c2cc(OC)c(OC)c(OC)c2)[C@@H]1OC`: 4.44% and 8.97%; for `C[C@]12C=CC(=O)C=C1CC[C@H]1[C@@H]3C[C@@H](O)[C@](O)(C(=O)CO)[C@@]3(C)C[C@H](O)[C@@]12F`: 4.65%.

For the origin of these results see PubChem BioAssay (NCATS).
